# From PubChem BioAssay AID1508600 (Functional Genomics Laboratory (NCATS/FGL), 2020)
# Among all 53,000 sequences or so, about 3,700 (7%) were called active. Only a selection was taken, and actives are over-represented in it overall. Unmarked numbers belong to inactive results.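 How the source made its calls: active means gene knockdowns whose robust z-score for IL-1 alpha signal is at least 2 or at most -2, so actives lie on both sides; inactive means the rest.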
# Test: Components of the Cytosolic LPS Sensing Pathway: Gene Identification via Genome-wide siRNA Screen;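 further: robust z of the log signal after scaling to non-targeting control siRNA wells of the plate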
# Details: RAW264.7 macrophages, IL-1a HTRF, actives lie on both sides, screened at 100 nM (by protocol), cells primed 5 h with Pam3CSK4 first
# How it was run: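 Read-out: IL-1a HTRF on supernatant, divided by plate negative-control median ×100, log-transformed and converted to robust z-score. Cells were RAW264.7 given 100 nM siRNA, Pam3CSK4-primed 5 hours, then LipidA-transfected 24 hour.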
row,Sequence,z-score
1,GGAAACCGAAUUCCAAGGGTT against Ddx25,1.78
2,GGAAUGAAAGUUCCACUAUTT against Emcn,-0.633
3,GCAGUAACUCCGGUAGUAGTT against Daxx,5.84 (active)
4,GCUCUGAUGUCAACCUUCCTT against Fam174c,-2.23 (active)
5,GGAAGAUGGAGAUCAGACGTT against Foxd4,-0.498
6,GGCAUUUGCACAGUUUAUGTT against Upp2,-1.42
7,GGAAAUCACCAUGCCCUCUTT against S100a8,-0.0382
8,GCGUAUUUGGUGUUAAAAATT against Iars,0.417
9,GGUUAGGUUGAUGAAUAAGTT against Eif4ebp2,2.46 (active)
10,CCCAACUGUCAAAUAAUCCTT against Eddm3b,0.0505
11,GGUACCCAGCGAUCAUGCATT against Olfr1370,-0.109
12,CGGGAAGAGUACUUGUUUUTT against Cfl1,0.153
13,UUUCAAUCUGUAGCUUUCCTT against Krt86,0.071
14,GGCUCGACUUGGAGAAAAGTT against Atg13,0.0439
15,GGUCUGUGGACUGAACUUATT against Bcl2l11,-2.6 (active)
16,GGCCUCAUGCAGGAACAUUTT against Polr2d,-2.34 (active)
17,GGUUCUAAAUCAGAAGUGCTT against Tyw5,-2.08 (active)
18,GGCAUCUCUUCCAAGUUGGTT against Mzt1,1.69
19,CCCGUUCAAGCAAUUACAUTT against G2e3,-1.05
20,CCAAGCAUUCGAGUAUGUUTT against Ctsj,1.07
21,GGAAGAAGCCACCAUGUACTT against Pbx4,-1.75
22,CGAUUUCAUCGAACACUUCTT against Ccnd1,1.37
23,GCACGGAGCCAAAUAAUCUTT against Rpl28,2.07 (active)
24,GGAUUUUUGACUGUGAUUCTT against Pak1ip1,-1.57
25,CCAGGAAGUUACAAUUCAATT against Ccpg1,0.181
26,GGUUGUUCACUAGGUCACUTT against Creg2,0.591
27,GGAAUUCGAUGCAUUUGUATT against Il18rap,-0.34
28,GAUCCUGCAUCUUUAGUGUTT against Ascl1,-0.0831
29,GGAACACAUUACCUCAAUUTT against Lipt2,-0.705
30,CCAAGAGAUGCUAGCUAAUTT against Platr28,-0.495
